Compounds without any hit were thinned out: in the full panel of roughly 83,000, 20% have a hit.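 Cell lines were cultured in 96-well plates, exposed to a single compound concentration, and assessed for percent growth 48 hours later.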 Unmarked numbers belong to inactive results. The source made the active and inactive calls. The calls were made as follows: active = growth percent below 10; inactive = the rest.
What was measured:
Assay in all cases: NCI-60 one-dose screen, 48 h (100 = growth as untreated, 0 = no growth, -100 = all killed)
Settings in all cases: 10 µM unless noted
SR leukemia = system: SR leukemia
RPMI-8226 leukemia = system: RPMI-8226 leukemia
OVCAR-8 ovarian = system: OVCAR-8 ovarian
OVCAR-5 ovarian = system: OVCAR-5 ovarian
OVCAR-4 ovarian = system: OVCAR-4 ovarian
SK-OV-3 ovarian = system: SK-OV-3 ovarian
IGROV1 ovarian = system: IGROV1 ovarian
OVCAR-3 ovarian = system: OVCAR-3 ovarian
HS 578T breast = system: HS 578T breast
NCI/ADR-RES ovarian = system: NCI/ADR-RES ovarian

Structure (SMILES) | growth (SR leukemia) | growth (RPMI-8226 leukemia) | growth (OVCAR-8 ovarian) | growth (OVCAR-5 ovarian) | growth (OVCAR-4 ovarian) | growth (SK-OV-3 ovarian) | growth (IGROV1 ovarian) | growth (OVCAR-3 ovarian) | growth (HS 578T breast) | growth (NCI/ADR-RES ovarian)
CC/C=C\C[C@H](F)C/C=C1/C(=O)C=C[C@@H]1C/C=C\CCCC(=O)O | -13.2% (active) | -3.41% (active) | 11.2% | 86.1% | 83.6% | 86.4% | 65.4% | 26.9% | 84% | 9.24% (active)
CCCCCCCCCCCCS(=O)CC(C)O (stereo not given) | 110% | 98.6% | 103% | 103% | 101% | 102% | 120% | 120% | 101% | 117%
CSc1ncnc2c1ncn2C1CCCO1 (stereo not given) | 113% | 104% | 109% | 98.3% | 95.1% | 104% | 120% | 120% | 103% | 101%
COc1ccc2nc3cc(Cl)ccc3c(NCCNCC(O)CO)c2c1 (stereo not given) | 6.64% (active) | 20.6% | 23.3% | 30.7% | 30.5% | 32.4% | 19.8% | 26.2% | 49.6% | 87.7%
COC1=CC(=O)C(OC)=C(OC)C1=O | 36.5% | 67.1% | 101% | 107% | 77.4% | 92.5% | 113% | 104% | 95.5% | 100%
CNc1nc(C)c(-c2nc(Nc3cccc(S(N)(=O)=O)c3)ncc2F)s1 | -18.5% (active) | 2.6% (active) | 8.76% (active) | 3.14% (active) | 29.2% | 8.56% (active) | 4.94% (active) | 10.2% | 3.64% (active) | 5.57% (active)
COc1cc(C2CC(=O)Nc3c2cnn3Cc2ccco2)cc2c1OCCO2 (stereo not given) | 8.04% (active) | 77.2% | 101% | 86.2% | 94.3% | 97.7% | 56.3% | 73.9% | 83.6% | 88.9%
O=C1c2cc3c(cc2-c2c1c1cc(F)c(F)cc1c(=O)n2C[C@H](O)CO)OCO3 | -16.5% (active) | -0.801% (active) | 4.44% (active) | 4.09% (active) | 7.88% (active) | -4.97% (active) | 8.38% (active) | -8.12% (active) | 42.1% | -17% (active)
Nc1c(C(=O)Nc2ccccc2)sc2nc3c(cc12)CN(CCc1ccccc1)CC3 | 90% | 92.2% | 99.7% | 99% | 86.9% | 89.8% | 96.5% | 109% | 89.1% | 87.3%
CN(C)CCCC(=O)Nc1ccc(Cn2nnc3c2C(=O)c2nnn(Cc4ccc(NC(=O)CCCN(C)C)cc4)c2C3=O)cc1 | 74.7% | 76.1% | 86.6% | 115% | -98.6% (active) | 89.8% | 57.3% | 4.3% (active) | 112% | 108%
CC1=C(NCCN2CCCC2)C(=O)c2c(OCc3ccc(F)c(Cl)c3)cccc2C1=O | -14.3% (active) | 50.4% | 74.8% | 72.7% | 70.5% | 93.7% | 67.6% | 84% | 79.7% | 75.2%
COc1cc2c(cc1O)CCc1cc(O)cc(OC)c1-2 | 77.4% | 75.5% | 88.1% | 109% | 94.9% | 96.9% | 105% | 95.6% | 83.3% | 99%
CC(=O)Nc1ccc2c(c1)c(NC(C)=O)nn2C(=O)Nc1ccc(Cc2ccccc2)cc1 | 98.7% | 88.8% | 71.8% | 67.1% | 89.4% | 67.3% | 83.2% | 84.4% | 56.9% | 89.4%
OCCNCCNc1c2ccccc2nc2ccccc12 | 43.9% | 90.8% | 46.3% | 114% | 63.9% | 78% | 96.7% | 65.6% | 88.4% | 89.1%

Reference: PubChem BioAssay (NCI)
